About 2,200 (69%) of roughly 3,200 compounds were called active. So high a share suggests a set chosen from earlier hits. Not all results are given here. A number with no mark means an inactive call.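 Rule for the calls: active = activation, as change over the incubation, above the mean of all tested compounds plus 3 SD (cut at about 13% in these data); inactive = the rest.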

79 compounds from PubChem BioAssay AID686949 (The Scripps Research Institute Molecular Screening Center, 2013) can be followed below.

The assay deals with Kallikrein-7 (Homo sapiens) (UniProt P49862). Description: proKLK7 zymogen activators, confirmation, biochemical, fluorescence intensity, triplicate (AID 686949). The settings on record: purified proKLK7, EDANS-DABCYL substrate fluorescence; at 7 µM; stronger effect = higher value; scaled: vehicle 0, mature enzyme 100.
Kallikrein-7 (Homo sapiens), sequence (P49862 whole entry, looked up): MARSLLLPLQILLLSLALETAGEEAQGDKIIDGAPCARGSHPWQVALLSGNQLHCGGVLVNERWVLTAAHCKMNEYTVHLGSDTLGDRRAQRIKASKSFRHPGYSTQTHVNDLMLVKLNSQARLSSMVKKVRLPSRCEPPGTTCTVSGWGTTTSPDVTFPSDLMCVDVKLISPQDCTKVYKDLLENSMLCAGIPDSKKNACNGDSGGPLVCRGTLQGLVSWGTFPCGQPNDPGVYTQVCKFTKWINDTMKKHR
As to `CC1CCCN(C(=O)c2cc(-c3ccco3)nc3ccccc23)C1` (centres undefined), the activation is 36.6% (active). As for `CN(C)C(=O)c1coc2nc3ccccc3nc12`, the activation is 104% (active).

Turning to `Cc1nn(-c2ccccc2)c(C)c1NC(=O)COC(=O)c1cc(Cl)ccc1O`, the activation is 24.2% (active). As to `CCNC(=S)Nc1ccc2c(c1)c(=O)n(C)n2Cc1ccc(Cl)cc1`, the activation was -4.46%. On to `CCCCCn1c(=O)c(C(=O)OCC)c(Cl)c2ccccc21`, for which the activation was -0.17%. `CC(=O)NN1C(=O)c2ccccc2NC1c1ccccc1` (centres undefined): the activation was 33.8% (active).

Take `CCc1ccc(-c2cc(C(=O)NCc3ccco3)c3ccccc3n2)s1`: the activation is 75.3% (active). As for `CCC1=C(C(=O)OC)C(c2cc(OC)ccc2OC)C(C#N)=C(N)O1` (centres undefined), the activation was 32.8% (active). The same measure for `CC(=O)N1CCN(C(=O)c2cc(-c3ccc(C)o3)nc3ccccc23)CC1`: 62.7% (active); for `CC1(C)CC(=O)c2cc(OCC(=O)NCC3CCCO3)ccc2O1` (centres undefined): 48.1% (active); for `O=c1oc2c(CN3CCCCC3)c(O)ccc2c2c1CCCCC2`: 74.6% (active). For `CC(C)(C)Nc1c(-c2cccs2)nc2ccccn12`, the activation was -59.6%. For `CC(C)Cc1nc(Nc2ccc(S(=O)(=O)N3CCCC3)cc2)c2nnn(Cc3ccccc3)c2n1`, the activation is 43.6% (active). `Cc1cc(C)c(C#N)c(SCC(=O)NN2CC(=O)N(c3ccccc3F)CC2=O)n1`: the activation was 52.8% (active). The figure for `CC(C)(C)OC(=O)c1c(N)n(CCCN2CCCC2=O)c2nc3ccccc3nc12` is 69.5% (active). With `COc1ccc(CCNC(=O)Nc2ccc3c(c2)c(=O)n(C)n3C)cc1OC`, the activation was 24.5% (active). Take `COc1ccc(-c2cc(C(=O)n3cnc4ccccc43)c3ccccc3n2)cc1`: the activation was 56.7% (active). Regarding `Cc1cccc(C)c1NC(=O)C(c1ccccc1)N1CC(=O)Nc2ccccc21` (centres undefined), the activation was 40.3% (active). Turning to `Cc1nc2ccccc2cc1O`, the activation was -5.12%. The same measure for `COCC(=O)Nc1nnc(COc2ccccc2)s1`: -0.07%; for `COCc1cc(=O)[nH]c2cc(NC(=O)C(F)(F)F)c(C)cc12`: 239% (active). In the case of `N#CC1=C(N)Oc2c(sc3ccccc23)C1c1ccco1` (centres undefined), the activation is -25.1%. The figure for `COc1cc2c(cc1OC)CC1(CCCCC1)N=C2` is 43.5% (active). For `CN(C(=O)COc1ccccc1)c1nnc(-c2ccncc2)s1`, the activation is 111% (active). With `O=C(O)c1cccnc1Sc1ncnc2sc3c(c12)CCC3`, the activation was 17.9% (active). `CCCCN(C)CCCNC(=O)c1cc(-c2cccs2)nc2ccccc12`: the activation is -47.1%. The same measure for `CCN1CCN(C(=O)c2cc3cc4ccc(OC)cc4nc3s2)CC1`: -15.9%; for `Cc1cc(=O)oc2c3c(cc(OCC(=O)NCCC(=O)N[C@@H](C)C(=O)O)c12)OC(C)(C)CC3`: 58.2% (active). The same measure for `CCn1c(=N)c(C(=O)NCCCOC)cc2c(=O)n3cccc(C)c3nc21`: 72.2% (active); for `COC(=O)C1=NN(c2ccccc2)C2C(=O)N(c3ccccc3OC)C(=O)C12` (centres undefined): 21.2% (active).

For the compound `COc1c(N2CCN(C(=S)Nc3ccccc3F)C(C)C2)c(F)cc2c(=O)c(C(=O)O)cn(C3CC3)c12` (centres undefined), the activation was 18.5% (active). The figure for `CN(C(=O)c1cc2c(=O)n3ccccc3nc2s1)C1CCCCC1` is 33% (active); for `CCCc1cc(=O)oc2c(C)c(O)c(CN3CCCCC3)cc12` it is 62.8% (active); for `CCOC(=O)C1=C(O)/C(=C/c2ccc(OCC(=O)Nc3ccc(C)cc3)cc2)N=C1C` it is 2.24%. The same measure for `CC(C)(C)C(=O)Nc1ccc(-c2cn3cccnc3n2)cc1`: 73.9% (active); for `CCCCCC(=O)Nc1ccc(-c2cn3cccnc3n2)cc1`: 24.5% (active); for `Cc1ccc2nc3c(cc(C(=O)NCCc4ccccc4)c(=N)n3CC3CCCO3)c(=O)n2c1` (centres undefined): -15.4%.

As for `O=C(O)c1ccc2c(c1)C(=O)N(c1ccc(/C=C/C(=O)c3ccccc3)cc1)C2=O`, the activation is 703% (active). Consider `Nc1ccccc1-c1nc2ccncc2[nH]1`, for which the activation is 2.63%.

For the compound `Cc1cccn2c(=O)c3cc(C#N)c(=NC(=O)c4cccnc4)n(CC4CCCO4)c3nc12` (centres undefined), the activation is -75.3%. The same measure for `COCCN(CCOC)c1nc(N)c2c(N)nc3c(c2c1C#N)CC(=O)N3Cc1ccc(Cl)cc1`: -29.9%; for `COC(=O)Cc1nc2c(N)nc(N)nc2[nH]c1=O`: 18.7% (active); for `CN1CCCc2cc(C#N)c(=O)[nH]c21`: 33.1% (active). As to `COCC(C)OC(=O)c1c(N)n(CCCN2CCOCC2)c2nc3ccccc3nc12` (centres undefined), the activation is 20% (active). The figure for `Cc1ccc(C2Nc3ccccc3C(=O)N2CCN2CCNC2=O)cc1` (centres undefined) is 16.7% (active).

Regarding `CCOc1c2ccc(C(=O)NCc3ccc4c(c3)OCO4)cc2nn1C`, the activation was 7.8%. On to `Cc1ccsc1-c1cc(C(=O)O)c2c(ccc3ccccc32)n1`, for which the activation was 19.8% (active).

`CC(=O)Nc1nc2ncccn2c1-c1ccc(C(F)(F)F)cc1`: the activation is 30.9% (active).

For the compound `Cc1cc(S(=O)(=O)c2cc3ccc(O)c(C)c3oc2=O)ccc1F`, the activation is 59.1% (active).

On to `CCN1CCN(C(=O)Cn2nc(C)n3c(cc4c(OC)cccc43)c2=O)CC1`, for which the activation was 21% (active). Consider `c1ccc(-c2cn3cccnc3n2)cc1`, for which the activation is 68.7% (active). Regarding `CNc1cncc(-c2cccc(C(=O)N3CCOCC3)c2)n1`, the activation was 38.8% (active). Take `COc1cccc(OCc2cc(/C=N/NC(=O)c3nc(Cl)c(Cl)c(N)c3Cl)ccc2OC)c1`: the activation was 62.4% (active). On to `N#Cc1nc(-c2cccc3ccccc23)oc1N`, for which the activation was 70.2% (active). Take `CCOc1ccc(-n2c(SCC(=O)Nc3cc(C)c(NC(=O)c4ccccc4)cc3OC)nnc2-c2cccs2)cc1`: the activation was 15.9% (active).

As for `Cc1cc(N2CCOCC2)nc2ccc(NC(=S)N3CCN(Cc4ccccc4)CC3)cc12`, the activation was 9.27%.

As for `O=c1oc2cc(O)ccc2cc1-c1ccc(F)cc1`, the activation was 76% (active). Consider `CN(C(=O)c1ccccn1)c1nnc(-c2ccccn2)s1`, for which the activation was 74% (active).

For the compound `COc1cccc(NC(=O)CN(C)C(=O)/C=C/c2cc(OC)ccc2OC)c1`, the activation was -101%.

With `Cn1cccc1/C=N/NC(=O)CNc1cccc2ccccc12`, the activation is 2.27%. The same measure for `Cc1c(C)c2c(OCC(=O)NCCCO)cc3c(c2oc1=O)CCC(C)(C)O3`: 44.6% (active); for `CC1(C)Oc2ccc3ccc(=O)oc3c2/C(=N/O)C1=O`: 89.9% (active); for `Cc1c(C)c2c(OCC(=O)N[C@@H](C(=O)O)c3ccccc3)cc3c(c2oc1=O)CCC(C)(C)O3`: 36.6% (active).

As for `CCS(=O)(=O)Nc1cc(C(=O)OC)ccc1C(=O)OC`, the activation is 10%.

Consider `O=c1c(-c2ccccc2)coc2c(CN3CCOCC3)c(O)ccc12`, for which the activation is 18.1% (active). With `CCOc1ccccc1C1C(C(=O)OC)=CN(C)C=C1C(=O)OC`, the activation was -23.5%.

On to `CCN(CC)CCCC(C)n1c2nc(=O)[nH]c(=O)c-2nc2cc(Cl)ccc21` (centres undefined), for which the activation is 75.6% (active).

As to `CCOc1ccc(N2C(=O)CC(N(O)c3ccccc3)C2=O)cc1` (centres undefined), the activation is 166% (active). As to `COC(=O)c1ccc(C2C3=C(Nc4nnnn42)c2ccccc2OC3)cc1` (centres undefined), the activation is 5.83%. `CCCCN(CCCC)CC(O)Cn1c2ccccc2c(=O)c2ccccc21` (centres undefined): the activation is 13.8% (active). The same measure for `COCc1cc(=O)oc2cc(NS(=O)(=O)c3ccc(C)cc3)ccc12`: 72.3% (active); for `CCN(CC(=O)Nc1c(F)cccc1F)C(=O)c1ccc(-c2ccc(C(C)=O)cc2)o1`: -16.9%.

Regarding `CC(OC(=O)c1ccccc1NCCO)C(=O)Nc1ccnn1C(C)C` (centres undefined), the activation is 26.1% (active). The figure for `CC(=O)Nc1ccc(-c2cn3cccnc3n2)cc1` is 74% (active); for `CC(=O)Nc1nc(C)c(-c2csc(Nc3ccc(S(N)(=O)=O)cc3)n2)s1` it is 17.4% (active). As for `CCN1CCCC1CNC(=O)c1cc2cc(OC)c(OC)cc2[nH]1` (centres undefined), the activation was 24.7% (active). Turning to `CN1c2ccccc2-c2nc3ccccc3n2C1c1ccco1` (centres undefined), the activation is 7.38%. As for `COc1ccc(C2=CC(c3cccc(OC)c3)n3nnnc3N2)cc1` (centres undefined), the activation is -12.2%. In the case of `Cc1cc2cc3n(c2nn1)N=C(Cl)CC3`, the activation is 33.3% (active).
